Data published in ChEMBL document CHEMBL4513216, “Probing the Open Global Health Chemical Diversity Library for Multistage-Active Starting Points for Next-Generation Antimalarials” (ACS Infect Dis, 2020).
Screen size: about 69,000 compounds; about 8,600 (12%) showed an effect of 50% or more. The sample holds strong results, similar compounds and a random draw of the others, so the mix is not that of the screen.

Tested on: Plasmodium berghei
Assay: Screen against P. berghei liver stage (PbLuc), transformed with Luciferase, at 10uM
Type: functional, HepG2
Settings: tested at 10 uM

| Compound | INHIBITION |
| --- | --- |
| O=S(=O)(NC1CCCOC1)c1ccc(C(F)(F)F)nc1 (configuration not stated) | 30% |
| O=C(c1ccco1)N1CCCC2(CCN(c3nncs3)C2)C1 (configuration not stated) | 56.6% |
| CCc1[nH]c2ccc(CNC(=O)c3cnc(N)nc3C)cc2c1C | 36.5% |
| CC(C)c1noc(CN2CCC(c3nc4cc(Cl)ccc4o3)CC2)n1 | 67.9% |
| Cc1cc(-c2cnc(NC3CC3)nc2-c2ccoc2C)on1 | 58.1% |
| COCCN(Cc1ccccn1)C(=O)CC1OCCc2sccc21 (configuration not stated) | 35% |
| CNc1ncc(CN2CCC(CCc3ccccc3)CC2)cn1 | 67.5% |
| COc1cccc(CN2CCCC2c2ccc[nH]2)c1 (configuration not stated) | 62.6% |
| O=C1CCCN1Cc1nnc(SCc2ccc3c(c2)CCC3)o1 | 13.2% |
| O=C(Nc1ccc(F)cc1)N1CCN(Cc2noc(C3CC3)n2)CC1 | -3.2% |
| Cc1ccc(OCC2CCCN(C(=O)c3csc(CN(C)C)n3)C2)cc1 (configuration not stated) | 31% |
| Cc1ccc(-c2cc(C(=O)NCCC3=CCCCC3)[nH]n2)o1 | 49.9% |
| Fc1cccc(-c2nc(CN3CCCC3Cn3cccn3)co2)c1 (configuration not stated) | -14.6% |
| O=C(Nc1cc[nH]n1)c1ccc(COCC(F)(F)F)cc1 | -17.8% |
| COC(=O)CCC(=O)N1CCC2(CN(Cc3ccc(Cl)cc3)C2)C1 | -26.1% |
| Cc1occc1C(=O)N1Cc2nccn2CC(CN(C)C)C1 (configuration not stated) | 44.8% |
| CC(=O)NC1CCCN(C(=O)NCCOc2ccc3c(c2)OCO3)C1 (configuration not stated) | 15.6% |
| COc1ccccc1C(=O)N1CC(=O)N(CC2CC2)CC(O)C1 (configuration not stated) | 34.3% |
| CCc1ccc(-c2noc(Cn3nc(C(N)=O)ccc3=O)n2)cc1 | -16.3% |
| CS(=O)(=O)N1CCC(c2cncc(Cl)n2)CC1 | -1.16% |
| COCCN1CCC2(COCCN(C(=O)Cc3cccs3)C2)C1 (configuration not stated) | -58.7% |
| COc1cccc(C2CCN(c3ccc4cc[nH]c4n3)C2)c1OC (configuration not stated) | 89.9% |
| Cc1nn(C)c2c(=O)n(C(C)C)c(NCC3CCCO3)nc12 (configuration not stated) | 3.58% |
| CN(C)CCN1CCc2c(nnn2C)C1COCc1ccccc1 (configuration not stated) | -4.98% |
| Cc1ccc(NCc2cn3c(n2)CN(Cc2ccc(C)o2)CC3)nn1 | 29.8% |
| O=C1CCc2cc(C(=O)NCc3ccc(Cl)s3)ccc2N1 | -28.6% |

| Compound | INHIBITION |
| --- | --- |
| Cc1cccc(-c2nc(C)nn2CC(=O)NC(C)C2CC2)c1 (configuration not stated) | 33.3% |
| CCc1cnc(CN(C(C)=O)C2CCN(Cc3nccn3C)C2)o1 (configuration not stated) | -6.865% |
| CCC[C@H]1CN(Cc2ccccc2C#N)C[C@@H]1NS(C)(=O)=O | 49.3% |
| Cc1noc(CN2CCN(C(=O)N(C)C)CC2)n1 | 23.5% |
| COc1ccc2nc(CNC(=O)C3CC4(CCNCC4)CN3C)[nH]c2c1 (configuration not stated) | 18.6% |
| COc1ccc2c(c1)CCCN2C(=O)CNCC1CN(C)CCO1 (configuration not stated) | -39.2% |
| Cc1noc(C)c1CN1CCc2ncnc(-c3ccoc3)c2CC1 | 68.4% |
| CCc1noc(C(C)N2CCC(N3CCCC3)CC2)n1 (configuration not stated) | 50.4% |
| c1cnc(N2CCCC3(CN(CC4CCOCC4)CCO3)C2)cn1 (configuration not stated) | -36% |
| O=C(C1=CCCC1)N1CCC[C@]2(C[C@@H](Oc3ncccc3F)CO2)C1 | 23.5% |
| CN(C)C(=O)N1CCN(Cc2ccccc2)[C@@H]2CS(=O)(=O)C[C@@H]21 | -33.2% |
| O=C(c1ccoc1)N(Cc1cccnc1)C1CC1 | 17.1% |
| CC(C)C(NCc1ccc(Cn2cncn2)cc1)c1ccccc1 (configuration not stated) | -1.33% |
| CC(CNC(=O)c1ccc(F)cc1Cl)N1CCCC1 (configuration not stated) | 35.6% |
| CCOC(=O)N1CCN(c2nc(C)ncc2CC)CC1 | 47.1% |
| O=C(O)CCN(Cc1ccc(F)c(F)c1)C(=O)C1CC1 | 40.1% |
| COc1ncc(NS(=O)(=O)c2ccc(F)c(F)c2)c(OC)n1 | 11.6% |
| COc1ccc(OCCNc2cccc(C(=O)N3CCOCC3)c2)cc1 | -12.5% |
| CN(C)CC(=O)N1CCC2(CC1)CN(Cc1ccccc1)C2 | 33.4% |
| CCOC1COC2(CCN(Cc3ccc(C)cc3)CC2)C1 (configuration not stated) | 17.4% |
| c1cc(CN2CCC3(CC2)COC(COCC2CC2)C3)cs1 (configuration not stated) | 19.8% |
| CC(C)c1cc(N2CCC(N)CC2)n2nccc2n1 | -6.53% |
| CNC(=O)C(NC(=O)c1ccn(C)c(=O)c1)c1ccccc1 (configuration not stated) | -25.9% |
| CNS(=O)(=O)CC(=O)N1CC2(CCCC2)c2c(F)cccc21 | -17.2% |
| COC(=O)c1ccc(S(=O)(=O)NCc2cccnc2N(C)C)cc1 | 52.7% |
| COCC1CCN(C(=O)c2cn(Cc3ccccc3F)nn2)CC1 | 14.2% |

| Compound | INHIBITION |
| --- | --- |
| O=c1c(Cc2ccc(Cl)cc2Cl)c(O)ccn1CC1CC1 | 86.6% |
| Cc1cc(C)n(-c2cncc(NCCNC(=O)C(C)C)n2)n1 | -23.5% |
| Cc1ncsc1CCN(C)C(=O)CN1CCCCC1=O | 39.4% |
| Cn1c(CCCNC(=O)Nc2cn[nH]c2)nc2ccccc21 | -7.66% |
| COc1ncc(C2(O)CCN(Cc3c(F)cccc3F)CC2)c(OC)n1 | 53% |
| Cc1cc(C)n(NC(=O)c2ccc(Cl)cc2Cl)c(=O)c1 | 60.4% |
| c1cncc(CN2CCc3ncnc(NCCc4c[nH]cn4)c3CC2)c1 | 38.3% |
| CCOC(=O)c1n[nH]cc1-c1cncn1CCn1nc(C)c(Cl)c1C | -39.4% |
| CCN1CCC2(CC1)CC(NCc1ccncc1)c1ccccc1O2 (configuration not stated) | 43.9% |
| Cc1cnn(CCC(=O)N2CCCC(c3ccn[nH]3)C2)c1 (configuration not stated) | -19.4% |
| O=C1C[C@H]2[C@H](CCN2C(=O)c2ccno2)N1CC1CC1 | 41.4% |
| CCn1ncc2c1CCCC2NCc1cscn1 (configuration not stated) | 35.4% |
| COc1ccc(C2CCCN2C(=O)c2ccnc(NC3CC3)c2)cc1 (configuration not stated) | -59.3% |
| COc1cccc(COCC(O)CN2CC(n3cccn3)C2)c1 (configuration not stated) | 52% |
| Cc1nc(COc2ccc(OC3CCCCNC3=O)cc2)oc1C (configuration not stated) | 64.9% |
| OC(CNCCn1cccn1)c1cccc(F)c1 (configuration not stated) | -15.5% |
| CC(=O)N1CCC(C(=O)N2CCCC(Cc3ccccn3)C2)CC1 (configuration not stated) | -6.92% |
| COCCNc1ccccc1CNC(=O)NCc1cnc(C)s1 | 52.1% |
| Cc1ncc2c(n1)CCCC2NC(=O)c1cnn(Cc2ccccc2)c1 (configuration not stated) | 26.4% |
| COCCN(Cc1cccc(C#N)c1)Cc1nc(C)no1 | 41.2% |
| COCCn1ccnc1C1CCCN(c2ncnc3c(C)csc23)C1 (configuration not stated) | -0.529% |
| O=C(Nc1nc2c(s1)CNCC2)NC1CCCC1 | 44.5% |
| Cc1cc(Oc2ccc(NC(=O)C3CC3)cc2)cc(C2CCNCC2)n1 | 10.535% |
| CCOC(=O)N1CCN(c2nc(NCCCO)c3ccccc3n2)CC1 | 51.3% |
| c1coc(-c2nnc(CN(Cc3cccs3)CC3CCCO3)o2)c1 (configuration not stated) | 16.6% |
